# Measurements as given in PubChem BioAssay.
# Calls of active or inactive are those of the source. Unless noted, no rule for the calls is given here.
# How the values were obtained:
# [1] = tested on: Wnt5a (protein binding on small-molecule microarray); assay: small molecules binding Wnt5a protein – biophysical, small-molecule microarray, 635/667 nm fluorescence, primary screen (AID 1142); settings: 635 nm fluorescence, higher = more signal;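 also: fluorescence read at 667 nm with signal to noise per printed feature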
# [2] = ATP-based viability of Huh7 replicon cells – cell-based, CellTiter-Glo luminescence, basal, 48 h, cytotoxicity control for HCV replication inhibitor project, primary screen (AID 1143); settings: higher = more signal, called active from +8 up or from −8 down;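 also: Huh7 hepatoma cells carrying a hepatitis C replication reporter with no stimulus; test concentration not given here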
# [3] = Pseudomonas biofilm growth suppression – PAO1 strain, BacTiter-Glo luminescence, LB-PBS, primary screen (AID 1144); settings: P. aeruginosa PAO1 biofilm, 12 h, higher = more signal
# [4] = basal CRE-LacZ reporter activity in PC12 – cell-based, unstimulated, primary screen (AID 1145); settings: no forskolin, luminescence, 4.5 h, higher = more signal, called active from +8 up or from −8 down
# [5] = forskolin-driven CRE-LacZ activity in PC12 – cell-based, CRE-LacZ reporter, forskolin-stimulated, primary screen (AID 1146); settings: luminescence, 4.5 h, higher = more signal, called active from +8 up or from −8 down;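 also: PC12 cells with 6xCRE LacZ reporter stimulated by forskolin 10 µM; beta-galactosidase reporter signal reflecting CREB driven transcription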
# [6] = molecular target: Streptavidin (Streptomyces avidinii) (UniProt P22629); assay: compounds binding control protein streptavidin – biophysical, small-molecule microarray, 635/667 nm fluorescence, artefact control for SMM compound annotation, primary screen (AID 1147); settings: higher = more signal;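 also: signal reflects streptavidin binding to arrayed compounds as a control protein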
# Sequence of Streptavidin (Streptomyces avidinii) (P22629 whole entry, looked up): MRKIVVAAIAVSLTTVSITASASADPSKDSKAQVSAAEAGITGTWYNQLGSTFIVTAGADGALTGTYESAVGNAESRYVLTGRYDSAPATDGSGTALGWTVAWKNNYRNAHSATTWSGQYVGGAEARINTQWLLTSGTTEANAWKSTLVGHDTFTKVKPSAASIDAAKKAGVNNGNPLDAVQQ
# [7] = probe aInhba binding on compound microarray – biochemical, small-molecule microarray, 635/667 nm fluorescence, primary screen (AID 1148); settings: higher = more signal;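 also: score merges 667nm spot fluorescence with signal-to-noise for antibody binding to printed compounds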
# Torsin-1A (Homo sapiens) [8] = molecular target: Torsin-1A (Homo sapiens) (UniProt O14656); assay: TOR1A wild-type binding on microarray – cell lysate, small-molecule microarray, lysate, 635/667 nm, primary screen (AID 1149); settings: COS7 hTOR1A-WT lysate, 635 nm fluorescence, higher = more signal
# Sequence of Torsin-1A (Homo sapiens) (O14656 whole entry, looked up): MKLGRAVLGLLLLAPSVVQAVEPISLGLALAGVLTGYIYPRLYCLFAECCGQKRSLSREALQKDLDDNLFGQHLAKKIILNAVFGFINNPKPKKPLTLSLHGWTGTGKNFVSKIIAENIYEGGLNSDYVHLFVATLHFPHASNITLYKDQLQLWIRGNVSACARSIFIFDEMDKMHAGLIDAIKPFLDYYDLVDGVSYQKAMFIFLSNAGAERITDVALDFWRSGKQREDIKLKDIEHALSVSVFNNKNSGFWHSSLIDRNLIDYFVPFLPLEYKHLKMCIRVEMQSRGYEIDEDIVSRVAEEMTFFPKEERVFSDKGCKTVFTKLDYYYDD
# Torsin-1A (Homo sapiens) [9] = molecular target: Torsin-1A (Homo sapiens) (UniProt O14656); assay: torsin A mutant lysate binding on microarrays – cell lysate, small-molecule microarray, COS7 lysate, 635/667 nm fluorescence, primary screen (AID 1150); settings: COS7 hTOR1A mutant lysate, 635 nm fluorescence, higher = more signal;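 also: score pools 667 nm emission and signal to noise measuring lysate protein binding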
# [10] = tested on: Sonic hedgehog protein (Shh); assay: Sonic hedgehog microarray binding compounds – biochemical, small-molecule microarray, 635/667 nm fluorescence, primary screen (AID 1151); settings: 635 nm fluorescence, higher = more signal;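 also: Shh protein binding to compounds spotted on small-molecule microarray slides; score combines spot fluorescence intensity with signal-to-noise across triplicate slides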
# [11] = optical density shifts of acrAB sulA E. coli – strain DRC41, OD650, 48 h, E. coli filamentation inducer project, primary screen (AID 1152); settings: higher = more signal, called active from +8 up or from −8 down;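 also: E. coli MC1000 strain DRC41 lacking acrAB efflux pump and sulA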
# [12] = probe aLefty1 binding on compound microarray – biochemical, small-molecule microarray, 635/667 nm fluorescence, primary screen (AID 1153); settings: higher = more signal;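 also: score merges spot fluorescence with signal-to-noise ratio from the scanned slide images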
# [13] = plasmodial surface anion channel blockers, osmotic lysis – cell-based, P. falciparum Indochina, OD700, 1 h, primary screen (AID 1154); settings: P. falciparum Indochina infected RBC osmotic lysis, higher = more signal, called active from +8 up or from −8 down
# [14] = plasmodial surface anion channel blockers, osmotic lysis – cell-based, P. falciparum Indochina, OD700, 2 h, primary screen (AID 1155);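 also: lysis reports solute entry through the parasite surface anion channel PSAC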; settings: P. falciparum Indochina infected erythrocytes, higher = more signal, called active from +8 up or from −8 down
# [15] = changes in parasitized red cell lysis, either direction – P. falciparum Indochina, OD700, 3 h, PSAC antagonist project, primary screen (AID 1156); settings: P. falciparum-infected erythrocytes, osmotic lysis, higher = more signal, called active from +8 up or from −8 down
# [16] = plasmodial surface anion channel blockers, osmotic lysis – cell-based, P. falciparum Indochina, OD700, 18 h, primary screen (AID 1157); settings: P. falciparum Indochina infected erythrocytes, osmotic lysis OD700, 18 h; higher = more signal, called active from +8 up or from −8 down
# [17] = S6 kinase pathway phospho-S6 level changes – cell-based, A549, cytoblot, luminescence, serum-stimulated, primary screen (AID 1158); settings: 5 h, higher = more signal;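 also: serum-stimulated A549 lung adenocarcinoma cells; signal is phosphorylated S6 detected by cytoblot immunostaining with HRP secondary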
# [18] = molecular target: NADPH oxidase 2 (Homo sapiens) (UniProt P04839); assay: compounds shifting NOX2 Amplex Red fluorescence – cell-based, HEK293-NOX2, PMA-stimulated, NOX inhibitor project, primary screen (AID 1159); settings: 45 min, higher = more signal, called active from +8 up or from −8 down; also: test concentration not given here
# Sequence of NADPH oxidase 2 (Homo sapiens) (P04839 whole entry, looked up): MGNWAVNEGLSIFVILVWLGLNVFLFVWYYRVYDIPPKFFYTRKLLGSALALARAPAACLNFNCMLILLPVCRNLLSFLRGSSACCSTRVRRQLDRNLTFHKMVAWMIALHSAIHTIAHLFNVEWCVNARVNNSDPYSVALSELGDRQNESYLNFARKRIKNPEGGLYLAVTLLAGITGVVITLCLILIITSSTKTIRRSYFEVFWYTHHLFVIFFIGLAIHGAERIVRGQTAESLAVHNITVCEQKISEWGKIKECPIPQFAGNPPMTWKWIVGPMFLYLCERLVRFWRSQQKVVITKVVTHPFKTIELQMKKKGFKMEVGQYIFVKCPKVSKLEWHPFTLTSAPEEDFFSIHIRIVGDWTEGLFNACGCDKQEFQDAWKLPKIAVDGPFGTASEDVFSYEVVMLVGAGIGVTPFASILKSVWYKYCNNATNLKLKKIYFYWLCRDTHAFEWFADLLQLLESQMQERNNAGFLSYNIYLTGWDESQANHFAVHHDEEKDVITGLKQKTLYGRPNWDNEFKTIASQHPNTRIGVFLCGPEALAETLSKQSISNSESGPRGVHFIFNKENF
# [19] = molecular target: NADPH oxidase 4 (Homo sapiens) (UniProt Q9NPH5); assay: compounds shifting NOX4 Amplex Red fluorescence – cell-based, HEK293-NOX4, tetracycline-induced, NOX inhibitor project, primary screen (AID 1160); settings: HEK293-NOX4, Amplex Red H2O2 fluorescence, 45 min; higher = more signal, called active from +8 up or from −8 down
# Sequence of NADPH oxidase 4 (Homo sapiens) (Q9NPH5 whole entry, looked up): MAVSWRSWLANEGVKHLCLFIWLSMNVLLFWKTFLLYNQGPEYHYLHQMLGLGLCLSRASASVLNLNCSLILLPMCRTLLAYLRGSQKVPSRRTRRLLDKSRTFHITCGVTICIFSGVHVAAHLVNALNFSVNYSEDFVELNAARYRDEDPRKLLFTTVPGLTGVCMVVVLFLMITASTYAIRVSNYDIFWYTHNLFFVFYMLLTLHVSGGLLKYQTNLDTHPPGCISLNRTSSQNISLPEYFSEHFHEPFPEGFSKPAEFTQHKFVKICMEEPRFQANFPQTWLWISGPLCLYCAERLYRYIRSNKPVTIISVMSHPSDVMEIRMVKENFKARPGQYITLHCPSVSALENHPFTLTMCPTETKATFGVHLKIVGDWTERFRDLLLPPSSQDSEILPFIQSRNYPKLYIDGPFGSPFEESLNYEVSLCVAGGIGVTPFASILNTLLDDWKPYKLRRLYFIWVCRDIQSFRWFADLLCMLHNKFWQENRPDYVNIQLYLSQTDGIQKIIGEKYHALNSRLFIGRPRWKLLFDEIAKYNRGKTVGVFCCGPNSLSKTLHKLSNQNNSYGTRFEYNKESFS
# [20] = molecular target: NADPH oxidase 5 (Homo sapiens) (UniProt Q96PH1); assay: compounds shifting NOX5 Amplex Red fluorescence – cell-based, HEK293-NOX5, NOX inhibitor project, primary screen (AID 1161); settings: HEK293-NOX5, ionomycin, 45 min, higher = more signal
# Sequence of NADPH oxidase 5 (Homo sapiens) (Q96PH1 whole entry, looked up): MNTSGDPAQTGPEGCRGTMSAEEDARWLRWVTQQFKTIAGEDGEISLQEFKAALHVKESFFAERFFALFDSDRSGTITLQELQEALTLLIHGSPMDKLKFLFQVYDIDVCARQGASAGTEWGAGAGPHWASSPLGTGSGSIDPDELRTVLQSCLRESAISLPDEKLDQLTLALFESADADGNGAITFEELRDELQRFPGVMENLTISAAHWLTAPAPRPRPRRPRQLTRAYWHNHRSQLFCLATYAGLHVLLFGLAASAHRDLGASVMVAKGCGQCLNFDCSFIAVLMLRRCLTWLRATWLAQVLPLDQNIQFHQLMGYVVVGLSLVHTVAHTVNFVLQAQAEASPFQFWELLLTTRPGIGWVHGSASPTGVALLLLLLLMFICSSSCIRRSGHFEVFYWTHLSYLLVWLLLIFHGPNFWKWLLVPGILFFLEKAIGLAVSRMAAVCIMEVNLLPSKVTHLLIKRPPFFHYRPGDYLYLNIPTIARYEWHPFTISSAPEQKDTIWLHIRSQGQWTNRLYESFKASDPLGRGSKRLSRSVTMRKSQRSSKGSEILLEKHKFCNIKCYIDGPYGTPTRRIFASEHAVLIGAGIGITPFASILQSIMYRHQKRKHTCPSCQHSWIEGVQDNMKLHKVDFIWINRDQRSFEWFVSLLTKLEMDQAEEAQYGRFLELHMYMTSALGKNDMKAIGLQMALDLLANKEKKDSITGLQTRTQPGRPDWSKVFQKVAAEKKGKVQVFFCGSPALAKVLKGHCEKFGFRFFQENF
Structure (SMILES),composite z-score [1],z-score [2],z-score [3],z-score [4],z-score [5],composite z-score [6],composite z-score [7],composite z-score (Torsin-1A (Homo sapiens) [8]),composite z-score (Torsin-1A (Homo sapiens) [9]),composite z-score [10],z-score [11],composite z-score [12],z-score [13],z-score [14],z-score [15],z-score [16],z-score [17],z-score [18],z-score [19],z-score [20]
COC(=O)[C@H]1N=C(c2ccc(OCCCO)cc2)O[C@H]1c1ccccc1CN=[N+]=[N-],-0.0973,-1.45 (inactive),0.446 (inactive),-0.23 (inactive),-0.785 (inactive),-0.129,0.11,-1.66,-0.8,0.166,0.495 (inactive),0.938,24 (active),7.57 (inactive),1.35 (inactive),1.11 (inactive),-0.221,-0.102 (inactive),1.43 (inactive),0.352
COc1ccc(C#Cc2ccc3c(c2)[C@]2(C(=O)N3)[C@H](C(=O)O)[C@H]3C(=O)O[C@H](c4ccccc4)[C@H](c4ccccc4)N3[C@@H]2c2ccc(OCCO)cc2)cc1,0.356,-0.969 (inactive),-0.859 (inactive),0.272 (inactive),0.408 (inactive),1.59,0.399,-0.0331,0.739,1.3,0.962 (inactive),0.33,3.33 (inactive),-0.266 (inactive),-8.91 (active),-0.097 (inactive),-0.0207,1.67 (inactive),-0.925 (inactive),1.12
CCN(CC)c1ccc(N2CC=CC34O[C@@H]5/C=C\CCCOC(=O)C5[C@H]3C(=O)N(CCCCCCO)[C@@H]4C2=O)cc1 (stereo not given in full),-0.517,-0.0416 (inactive),0.194 (inactive),0.475 (inactive),0.458 (inactive),-0.41,-0.0762,-1.7,-1.59,0.216,1.75 (inactive),0.135,1.78 (inactive),-0.475 (inactive),0.625 (inactive),-0.354 (inactive),1.66,0.274 (inactive),0.275 (inactive),1.36
COCCOC(=O)N1C(=O)[C@@]2(c3cc(C#CCCO)ccc31)[C@H](C(=O)NC[C@H](O)c1ccccc1)[C@H]1C(=O)O[C@H](c3ccccc3)[C@H](c3ccccc3)N1[C@@H]2c1ccccc1OCCO,0.524,-1.34 (inactive),1.59 (inactive),-0.0607 (inactive),0.172 (inactive),0.562,0.413,1.19,0.597,1.35,-0.0118 (inactive),0.213,2.52 (inactive),0.963 (inactive),-0.654 (inactive),0.705 (inactive),-0.18,1.54 (inactive),0.992 (inactive),1.17
COC(=O)c1ccc(OC)c(/C=C\CC(CCc2ccccc2)OC(C)=O)c1 (stereo not given),-0.526,-0.785 (inactive),0.245 (inactive),1.04 (inactive),-0.0403 (inactive),0.245,-0.182,-0.813,-0.152,0.482,-0.601 (inactive),-0.456,8.9 (active),0.865 (inactive),-0.297 (inactive),0.0093 (inactive),-0.0781,-0.135 (inactive),0.424 (inactive),-0.983
CCCC[C@@H](O)C1=C(COc2ccccc2)Cn2c(=O)n(-c3ccccc3)c(=O)n2[C@H]1CO,-0.154,-1.86 (inactive),-0.569 (inactive),1.67 (inactive),-1.23 (inactive),-0.447,-0.0762,-0.218,-0.348,-0.0649,2.85 (inactive),-0.275,2.58 (inactive),-0.478 (inactive),-0.34 (inactive),-2.27 (inactive),0.814,-0.809 (inactive),0.33 (inactive),-0.235
COCCOC(=O)N1C(=O)[C@@]2(c3ccccc31)[C@H](c1ccc(OCCO)cc1)N1[C@H](c3ccccc3)[C@H](c3ccccc3)OC(=O)[C@H]1[C@@H]2C(=O)NC[C@H](O)c1ccccc1,0.385,-1.49 (inactive),0.109 (inactive),0.891 (inactive),10.1 (active),0.258,0.268,1.19,0.662,2.04,-0.769 (inactive),0.643,7.9 (inactive),1.94 (inactive),0.0925 (inactive),0.728 (inactive),-0.575,1.28 (inactive),0.989 (inactive),0.894
CO[C@H]1O[C@H](CO)[C@@H](OC(=O)Nc2cccc(F)c2)[C@H](OC(=O)Nc2ccc3c(c2)OCO3)[C@H]1OC(=O)Nc1ccc2c(c1)OCO2,0.146,-2.58 (inactive),-0.905 (inactive),0.195 (inactive),-0.724 (inactive),-0.0782,0.0155,0.967,1.2,1.52,0.903 (inactive),0.236,6.15 (inactive),0.462 (inactive),0.521 (inactive),0.643 (inactive),-0.0353,-3.15 (inactive),-0.681 (inactive),-2.02
COC(=O)[C@@]1(Cc2ccccc2)[C@H]2c3cc(C(=O)N(C)C)n(Cc4ccccn4)c3C[C@H]2CN1C(=O)c1ccccc1,0.283,-1.16 (inactive),-0.0189 (inactive),1.73 (inactive),1.42 (inactive),2.27,0.38,-0.208,0.239,-0.709,-1.59 (inactive),0.378,1.32 (inactive),0.458 (inactive),0.365 (inactive),0.544 (inactive),-0.733,0.048 (inactive),-1.87 (inactive),-2.08
